# Data published in PubChem BioAssay (NCATS).
# Inconclusive results are not listed. A call without a number means that no potency is given here. The source made the active and inactive calls. The call rests on the fitted dose curve; in most records, active means well fitted curve in the direction sought with a large enough effect; inconclusive means small, poorly fitted or top-dose-only effect, or another doubt; inactive means no such curve, though single readings can be large; an effect the other way counts as inactive or inconclusive.
# How the values were obtained:
# [1] = biological target: Aldehyde dehydrogenase, mitochondrial (Homo sapiens) (UniProt P05091); experiment: qHTS for Inhibitors of the Aldehyde Dehydrogenase Family (ALDH2) Primary screen (AID 2061308); further: nearly all actives have a fitted effect of over 55% in size
# [2] = biological target: Retinaldehyde dehydrogenase 3 (Homo sapiens) (UniProt P47895); experiment: qHTS for Inhibitors of the Aldehyde Dehydrogenase Family (ALDH1A3) Primary screen (AID 2061315)
SMILES,Potency [1],Potency [2]
C/C(=C\c1ccsc1)C1Nc2cccc3cccc(c23)N1,inactive,inactive
O=C1c2ccccc2C(=O)N1c1ccccn1,inactive,inactive
O=C(O)c1ccc(O)c2ncc(N3CCCN(CCCc4ccncc4)CC3)cc12,inactive,inactive
Cc1nc(NCc2ccccc2)c2nc(-c3ccccc3)n(C3CCN(Cc4ccccc4)C3)c2n1 (stereo unspecified),inactive,inactive
CCCn1c(-c2ccc(F)cc2)nc2c(NCC3CCCN3CC)nc(C)nc21 (stereo unspecified),inactive,inactive
Cc1cc(C)nc(NC(=S)N2CCN(c3cc(C(F)(F)F)nc4ccccc34)CC2)c1,inactive,inactive
O=[S+]([O-])(Nc1nccs1)c1ccc(NCc2cc(Cl)cc(Br)c2O)cc1,inactive,inactive
CCN(CC)CCn1c(-c2ccccc2)nc2c(NCc3ccccc3)nc(C)nc21,inactive,inactive
CCCn1c(-c2ccc(F)cc2)nc2c(N3CCC(N(C)C)C3)nc(C)nc21 (stereo unspecified),inactive,inactive
Cc1ccc(-c2ccc(=O)n(CC(=O)N(C)C(C)C(C)C)n2)cc1 (stereo unspecified),inactive,inactive
C=C(C)C(=O)O[C@H]1/C(C=O)=C\CC/C(CO)=C/[C@H]2OC(=O)C(=C)[C@@H]2[C@@H]1OC,inactive,inactive
O=C(NC1CCCc2c1cnn2-c1ccc(F)cc1F)c1ccccc1 (stereo unspecified),inactive,inactive
Cc1cc2c(s1)c1cnn(Cc3cccc(Br)c3)c(=O)c1n2C,inactive,inactive
Cc1ccc(OCCn2c(CCNC(=O)c3cc([N+](=O)[O-])ccc3[N+](=O)[O-])nc3ccccc32)cc1,inactive,inactive
CCN(CC)CCCC(C)n1c(-c2ccccc2)nc2c(NCCOC)nc(C)nc21 (stereo unspecified),inactive,inactive
COc1ccc(CCC(=O)NCCc2nc3ccccc3n2CCOc2ccc(C)cc2)cc1,inactive,inactive
Nc1cccc(OCCn2c(CCNC(=O)C3CCCCC3)nc3ccccc32)c1,inactive,inactive
CO/N=C(/C(=O)N[C@@H]1C(=O)N2C(C(=O)O)=C(Cn3nnc(C)n3)CS[C@H]12)c1csc(N)n1,inactive,inactive
CCOc1ccc(CCN(C)C(=O)c2cc3sccc3n2Cc2ccccc2)cc1OCC,inactive,inactive
COc1cc(O)c(C(CC(=O)N2CCCC(c3ccccc3)C2)c2ccc3c(c2)OCO3)c(OC)c1 (stereo unspecified),inactive,inactive
CCCCNC(=S)NCCCN(Cc1ccc(Cl)c(Cl)c1)c1ccc(Br)cn1,inactive,inactive
Cc1ccc(CNc2nc(-c3ccccc3C(F)(F)F)nc3ccccc23)s1,inactive,inactive
O=C(Nc1ccc(-c2cccnc2)nc1)c1cccs1,inactive,inactive
O=C(Nc1ccc(Cl)c([N+](=O)[O-])c1)Nc1cccc(-c2ccncc2)n1,inactive,inactive
CN(CC(F)(F)F)c1nc(NCc2ccc(-c3cccnc3)cc2)c2ccccc2n1,inactive,inactive
O=C([C@H](Cc1ccc(O[S+](=O)([O-])c2cccc3cnccc23)cc1)N[S+](=O)([O-])c1cccnc1)N1CCN(c2ccccc2)CC1,inactive,inactive

SMILES,Potency [1],Potency [2]
Fc1cc(Nc2nc(-c3ccncc3)nc3ccccc23)ccc1-c1ccnc(C(F)(F)F)c1,inactive,inactive
Cc1nc(N2CCOCC2)c2nc(-c3ccccc3)n(CCN3CCCCC3)c2n1,inactive,inactive
O=C(Nc1ccc(S(=O)(=O)Nc2nccs2)cc1)C1CCC2(CC1)CC2,inactive,inactive
CN1C(=O)CCc2cc(S(=O)(=O)Nc3ccc(Cl)c(Cl)c3)ccc21,inactive,inactive
Cc1ccc(-c2csc(NC(=O)c3ccncc3NS(=O)(=O)c3ccc(C)cc3)n2)cc1,inactive,inactive
C=C(C)C(=O)O[C@H]1C[C@@](C)(O)C2(O)CCC(C)(/C=C3/OC(=O)C(COC)=C31)O2 (stereo partly specified),inactive,inactive
COc1cc(NS(=O)(=O)c2ccc(C)cc2)cc(C(=O)Nc2nc(-c3ccccc3)cs2)c1,inactive,inactive
CC(=O)c1ccccc1-c1ncc(C)c(NCC2CCN(c3cccnc3)CC2)n1,inactive,inactive
O=C(O)c1ccc(-c2ccc3ncnc(NCc4nccs4)c3c2)o1,inactive,inactive
O=C1CCc2cc(S(=O)(=O)Nc3cccc(F)c3)ccc2N1,inactive,inactive
CC(C)(C)OC(=O)Cc1nnc(-c2nc3ccccc3[nH]2)s1,inactive,inactive
Cc1cccc(-n2cnc3cc(C(=O)N4CCC(C(F)(F)F)CC4)ccc32)c1,inactive,inactive
Cn1c2ccsc2c2cnn(Cc3ccc(F)cc3)c(=O)c21,inactive,inactive
Cc1ccc(NS(=O)(=O)c2cc3c(cc2N[C@H](C)CO)NC(=O)CC3)cc1C,inactive,inactive
NS(=O)(=O)c1ccc(Nc2nc(-c3ccccc3)cs2)cc1,inactive,inactive
C=C[C@H]1CN2CC[C@H]1C[C@@H]2C(O)c1ccnc2ccc(OC)cc12 (stereo partly specified),inactive,inactive
O=C(Nc1nc(-c2ccccc2)cs1)c1ccncc1NS(=O)(=O)c1ccc(F)cc1Cl,inactive,inactive
N#Cc1c(Oc2ccc(F)c(NC(=O)Cc3cccc(C(F)(F)F)c3)c2)ccc2nc(NC(=O)C3CC3)sc12,inactive,inactive
Cc1ccnc(NC(=S)N2CCN(c3ncc(C(F)(F)F)cc3Cl)CC2)c1,inactive,inactive
Cc1ccc(-c2nccc(=O)n2CC(=O)N(C)C(C)c2ccco2)cc1 (stereo unspecified),inactive,inactive
CC(=O)Nc1sc2c(c1-c1cncnc1)CCNC2,inactive,inactive
c1ccc(-n2cc(-c3nnc4n3CCCCC4)c3ccccc32)cc1,inactive,inactive
Cc1ccccc1C(=O)N1CCc2cc(-n3cc(NC(=O)Cc4ccccc4)cn3)ccc21,inactive,inactive
COc1ccc(CNC(=O)c2nc(S(=O)(=O)Cc3ccccc3)ncc2Cl)cc1,inactive,inactive
N#Cc1ccc(S(=O)(=O)N2CCN(S(=O)(=O)c3ccc4c(c3)OCCO4)CC2)cc1,inactive,inactive
Cc1ccc(OCCn2c(CCNC(=O)c3cccc(NC(=O)OC(C)(C)C)c3)nc3ccccc32)cc1,inactive,inactive

SMILES,Potency [1],Potency [2]
CC(=O)Nc1sc2c(c1-c1ccccc1)CCNC2,inactive,inactive
CC(C)c1ccccc1-c1ncc(N)c(NCc2ccc(-c3cccnc3)cc2)n1,inactive,inactive
Cc1cc(C)nc(NC(=S)N2CCN(c3cncnc3)CC2)c1,inactive,inactive
O=C(Nc1ncc([S+](=O)([O-])N2CCOCC2)s1)c1cccc(Br)c1,inactive,inactive
O=c1c2ccc(F)cc2nc2sc(Nc3ccc4c(c3)CCC4)nn12,inactive,inactive
FC(F)(F)c1ccc(CSc2nc3ncc(Br)cc3[nH]2)cc1,inactive,inactive
O=[S+]([O-])(c1ccc2nsnc2c1)N1CCN([S+](=O)([O-])c2c(F)cccc2F)CC1,inactive,inactive
CC1(C)CC2CC(C)(CN2S(=O)(=O)c2ccc(C(=O)Nc3ccc(Cl)cc3)cc2)C1 (stereo unspecified),inactive,inactive
N#Cc1ccc(OC2=NS(=O)(=O)c3ccccc32)cc1,inactive,inactive
CCCn1c(C)nc2c(NCCOC)nc(C)nc21,inactive,inactive
CCCc1cc(F)c(S(=O)(=O)N2CCN(S(=O)(=O)c3ccc4c(c3)OCCO4)CC2)cc1F,inactive,inactive
COc1ccc(CSc2nc3ncc(Br)cc3[nH]2)cc1F,inactive,inactive
C=C1CCC2C(C)(C(=O)OC)CCCC2(C)C1CCC1=CCOC1=O (stereo unspecified),inactive,inactive
O=S(=O)(c1ccc2c(c1)OCCO2)N1CCN(S(=O)(=O)c2ccc3nc(Cl)c(Cl)nc3c2)CC1,inactive,inactive
COc1ccc(C(F)(F)F)cc1NC(=O)C(OC(=O)CNC(=O)c1ccccc1)c1ccccc1 (stereo unspecified),inactive,inactive
Cc1nc(NCc2ccccc2)c2nc(-c3ccccc3)n(CC3CCN(C)CC3)c2n1,inactive,inactive
Cc1ccc(-c2cc(C(=O)Nc3ccc(-c4nn[nH]n4)cc3)c3ccccc3n2)cc1C,inactive,inactive
CCCCNC(=S)NCCCc1cnc[nH]1,inactive,inactive
Cc1cc(C)nc(NC(=S)N2CCN(c3ccc(Cl)c(Cl)c3Cl)CC2)c1,inactive,inactive
Cc1ccc(NS(=O)(=O)c2ccc3c(c2)n(C)c(=O)n3C)cc1C,inactive,inactive
NC(=O)c1c(-c2ccccc2)no[n+]1[O-],inactive,inactive
Cc1cnc(NC(=O)c2ccc(-c3cccc([N+](=O)[O-])c3)o2)s1,inactive,inactive
COC(=O)c1ccccc1S(=O)(=O)Nc1ccc(OC)cc1,inactive,inactive
COc1cnc(-c2ccccc2C(C)C)nc1NCc1ccc(-c2cccnc2)cc1,inactive,inactive
Oc1cccc2cc(-c3ccncc3)cnc12,inactive,inactive
O=C1CCCC2=C1C(c1[nH]ncc1Cl)N=C(Nc1nc3cc([S+](=O)([O-])N4CCCC4)ccc3o1)N2 (stereo unspecified),inactive,inactive
